Compound activity as filed in PubChem BioAssay.
Pf Dd2 growth – qHTS Primary assay for Inhibitors of Plasmodium falciparum Dd2 growth in vitro | 4.3% of 120,000 active | AID 1347417, 2020 | P. falciparum Dd2 growth, SYBR Green, 72 h | Potency, µM (doses to about 28.9 µM), for the others: top-dose activity, negative = inhibition, hits mostly inhibitors; active = well fitted inhibition curve with a large enough effect;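 note: plate controls were DMSO vehicle for no effect and reference drug for full effect; nearly all actives have a fitted effect of over 65% in size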
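Infected erythrocytes (Dd2, 0.3% parasitemia, 2.5% hematocrit final) are added to compound in RPMI-1640/Albumax II medium, grown 72 h at 37C in low oxygen, then lysed with saponin/Triton-X containing SYBR Green and read by fluorescence.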
Active calls of the source: *; i = inactive; ! = a repeat was not active; [ ] = another dose, or the depositor's remark. This is one part of a sample in which hits are shown more often than they occur. Potency is the fitted concentration of half-maximal effect.

SMILES	Pf Dd2 growth
COc1cccc(NC(=O)C2CCN(S(=O)(=O)c3cc(-c4noc(C)n4)ccc3C)CC2)c1	10µM*
CN(CC1CCOC1)C(=O)Nc1cc(F)cc(F)c1 (centres undefined)	-10%
O=C(C1CCCCC1)N1CC(F)(F)C[C@H]1c1nnc(C2CC2)o1	7%
CCN(CC)S(=O)(=O)c1ccc2nc(NC(=O)c3cncc(Br)c3)sc2c1	20%[0.594 µM]
Cc1nc(N2CCC(NC(=O)CNC(=O)c3ccccc3)CC2)cc(C(F)(F)F)n1	-19%
Cc1ccc(CNC(=O)c2ccc3c(c2)N(Cc2ccccc2)C(=O)c2ccccc2S3(=O)=O)cc1	-44%
O=C(Cn1ncc2c3ccccc3n(Cc3ccc(Cl)cc3)c2c1=O)NCCCc1ccccc1	34%[0.594 µM]
CCN1CCC2(CCC1=O)CN(Cc1cc(C#N)n(CC)c1)CCN2C (centres undefined)	-20%
CCOC(=O)c1nc(Nc2ccccc2OC)c2ccccc2n1	39%
O=C(Nc1ccccc1)N1CC(Oc2cccc(-c3nc(-c4ccccc4)no3)c2)C1	22%[5.79 µM]
COc1ccc(C(=O)NCc2nnc3ccc(-c4ccc(C)c(C)c4)nn23)cc1F	-16%
CCCNC(=O)CN1C(=O)COc2ccc(S(=O)(=O)N3CCC(C)CC3)cc21	-21%
CCc1ccc(C2C(C(=O)Nc3ccccc3OC)=C(C)Nc3nc(SCc4ccccc4)nn32)cc1 (centres undefined)	-9%
COC(=O)c1nnn(-c2cccc(C)c2)c1C(=O)OC	6%
COCc1cn(C[C@H]2C[C@@H](NC(=O)Cc3cccc(OC)c3)[C@H](O)[C@@H]2O)nn1	-15%[44.1 µM]
CCn1ncc(N2CCCC(CC(=O)NCCc3ccccc3)C2)cc1=O (centres undefined)	i
NCCN1C(=O)CC[C@H]2CN(C(=O)c3ccc(Cl)s3)CC[C@H]21	-1%
COC(=O)c1ccc(CSc2nc3c([nH]c4ccccc43)c(=O)n2-c2ccc(OC)cc2)o1	-10%
CC(C)NC(=O)C1COC2(CCN(C(=O)C(C)(C)C)CC2)N1C(=O)c1ccc(F)cc1 (centres undefined)	2%
OC(CNc1nccc(-c2cccnc2)n1)COc1ccc(Cl)cc1 (centres undefined)	14µM*
COc1ccc(NC(=O)c2cn(CC(C)C)c(=O)c3cc(OC)c(OC)cc23)cc1Cl	11µM*
COc1ccccc1C(=O)CC1(O)C(=O)N(CC(N)=O)c2ccccc21 (centres undefined)	20%
CCOc1ccccc1C(=O)Nc1ccc2nc(N(CC)CC)cc(C)c2c1	-7%
CS(=O)(=O)N1CCC(OC2CCN(C(=O)Nc3ccccc3C(F)(F)F)CC2)CC1	-14%
CCC(=O)Nc1ccc(C2(C(=O)N3CCCCCC3)CCC2)cc1	-1%
SMILES	Pf Dd2 growth
Cc1nc2scc(CC(=O)NCC(C)C)n2c(=O)c1-c1cc(C)n(-c2ccc(C(C)C)cc2)n1	-8%
COc1cc(NC(=O)c2cccc(F)c2)ccc1NC(=O)c1cc2ccccc2o1	6%
C#CCNC(=O)C[C@@H]1C[C@@H](C(C)C)[C@H](CNC(=O)c2ccccn2)C=C1C	-10%[44.1 µM]
COCCCNC(=O)c1nc2nc(-c3ccccc3)c(Cl)cc2n1C	-27%[44.1 µM]
CC1CCN(C(=O)c2ccccc2OCC2CCCN(C(=O)c3ccncc3)C2)CC1 (centres undefined)	0%
CCCn1ccc2oc(C)c(C(=O)NCc3ccccc3)c2c1=O	-9%
Cc1ccc(-c2nnc(C3CN(C(=O)c4cccnc4C)CC34CCOCC4)o2)cc1 (centres undefined)	-14%
CCCCCCNC(=O)Cc1csc2nc(C)c(-c3cc(C)n(-c4cccc(C)c4)n3)c(=O)n12	2µM*
CC1Oc2ccc(NC(=O)c3ccc([N+](=O)[O-])cc3)cc2CN(Cc2ccccc2F)C1=O (centres undefined)	i
CCOC(=O)c1cccc(NC(=O)c2c(C)oc3ccn(Cc4ccc(F)cc4)c(=O)c23)c1	-16%
COc1ccc2c(c1)c(CN1C[C@@H](CO)[C@H](c3nc(C)no3)C1)cn2C	10µM*
CC1=C[C@@H](CNC2CCOCC2)[C@H](C(C)C)C[C@H]1Cc1nc2ccccc2n1C	5µM*
c1cc(-c2noc([C@@H]3CCCN3Cc3ncc[nH]3)n2)cc(N2CCOCC2)n1	13%[44.1 µM]
CC(C)N1CCN(Cc2cnc(N3CCOCC3)s2)CC1CCO (centres undefined)	1%
O=C(NCc1csc2c1CCCC2)C(c1cccnc1)N1CCOCC1 (centres undefined)	-5%
CCCNc1ncc(CN2CCCC(c3ccc(C(=O)O)cc3)C2)cn1 (centres undefined)	-4%
CC(C)c1ccc(NC(=O)c2cnn3c(C(F)F)cc(-c4ccccc4)nc23)cc1	5µM*
O=C(Cn1cccc1-c1nc(-c2ccccc2)no1)Nc1cccc(Cl)c1	2.5µM*
CCCn1ccnc1CN1C[C@@H](NC(=O)c2ccon2)C[C@H]1C(=O)NCC	-3%
CC(=O)N(C)Cc1cccc(C(F)(F)F)c1	-6%[44.1 µM]
Cc1ccc2oc(=O)c3cnn(CC(=O)Nc4cccc(C(F)(F)F)c4)c3c2c1	1.1µM*
CCOC(=O)CCc1c(C)nc2c(c(C)nn2-c2ccc(C)cc2)c1C	15%
COCCN1CCN(C[C@@H]2C=C(C)[C@H](Cc3nnc(C)o3)C[C@H]2C(C)C)CC1	-13%[44.1 µM]
c1csc(CN2Cc3[nH]cnc3C[C@H]2c2nc(-c3ccncc3)no2)c1	i
COc1ccc(CC2CCN(C(=O)c3c(C)noc3-c3ccc4c(c3)OCO4)CC2)cc1	7.9µM*
SMILES	Pf Dd2 growth
CCN1CC(c2ccccc2)CC2(CCN(C(=O)c3cnn(C)c3)CC2)C1 (centres undefined)	2%
O=C([C@H]1C[C@H](Oc2cccnc2)CN1S(=O)(=O)c1ccc(F)cc1)N1CCOCC1	-16%
O=C(O)c1ccc(CN2C[C@H](O)C[C@H]2c2nc(C3CC3)no2)cc1	-8%[44.1 µM]
CC(=O)N1CCC2(CC1)C(=O)NN=C2c1ccccn1	22%[44.1 µM]
COc1ccc(CCN2C(=O)N(c3ccc(C)cc3)C(=O)C2CC(=O)Nc2ccc(F)cc2)cc1 (centres undefined)	-20%
Cc1ccc(C(=O)N2CCC3(C2)C(=NC2CCCCC2)NC(=O)N3c2cccnc2)cc1 (centres undefined)	16%
O=C(NCCC1CCN(C(=O)Nc2cc(F)cc(F)c2)CC1)c1ccccn1	i
Cc1ccc(-c2ccc3nnc(CNC(=O)c4ccc(F)c(F)c4)n3n2)cc1	-16%
c1cc(-c2ccco2)cc(-c2nc(C3CCOC3)no2)c1 (centres undefined)	13µM*
CCN1C(=O)C2(CCN(S(=O)(=O)Cc3ccc(Cl)cc3)CC2)c2ccccc21	i
CCN1CCN(CC(O)COc2cccc(CNCc3cnn(CC)c3)c2)CC1 (centres undefined)	0%
COCCc1noc([C@@H]2CC(F)(F)CN2C(=O)c2ncccc2F)n1	28%
CNC(=O)[C@@H]1CN(Cc2ccc(Cl)c(F)c2)C[C@H]1CO	-27%
Brc1ccc(CN2CCC(c3nc4ccncc4[nH]3)C2)cc1 (centres undefined)	10µM*!
CCCCN(CC)C(=O)CN1C(=O)NC(c2ccccc2)C2=C1COC2=O (centres undefined)	-6%
COC(=O)CN1C(=O)[C@@H]2C[C@@H](O)CN2C2(CN(Cc3ccccn3)C2)C1=O	-11%[44.1 µM]
Cc1ccc(C)c(N2CCN(C(=O)Cn3c(C)c4cnn(-c5ccccc5)c(=O)c4c3C)CC2)c1	i
CCN(CC)C(=O)c1sc(NC(=O)C(C)Sc2nc(-c3ccccc3)cc(C(F)(F)F)n2)c(C(=O)OC)c1C (centres undefined)	0.35µM*
